{
  "source": "PubChem BioAssay (NCATS)",
  "note": "Records with an inconclusive call do not appear. A number with no mark means an inactive call. Calls of active or inactive are those of the source. Calls follow the shape of the dose curve; as a rule, active = well fitted inhibition curve with a large enough effect; inconclusive = small, poorly fitted or top-dose-only effect; inactive = flat fitted curve, though single readings scatter. % is scaled to controls: 0 for no effect and ±100 for the full control effect; potency is read from the fitted curve at half-maximal effect.",
  "data": [
    {"test_system": "HaCat", "assay": "Cytotoxic Profiling of Annotated Libraries Using Quantitative High-Throughput Screening (AID 1296008); also: nearly all actives have a fitted effect of over 60% in size", "conditions": "Five cell lines viability, CellTiter-Glo ATP luminescence, 48-72 h; max response: stronger effect = lower value", "in_short": "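Cells exposed to compounds for 48 or 72 hr at 37 degrees Celsius. Viability read as ATP-coupled luminescence with CellTiter-Glo after 10 min at room temperature.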", "units": {"max response": "%"}, "values": [
      {"smiles": "CC(=O)c1cc2c(cc1O)OC(C)(C)C=C2", "max response": -16.3},
      {"smiles": "O=C1C=CC(O)(/C=C/C(=O)OC[C@H]2O[C@@H](Oc3ccc(O)cc3)[C@H](O)[C@@H](O)[C@@H]2O)C=C1", "max response": 4.51},
      {"smiles": "O=C(O)CC1CCC(c2ccc(-c3ccc4nc(C(=O)NCc5ccc(OC(F)(F)F)cc5)cn4c3)cc2)CC1", "note": "(centres undefined)", "max response": -3.96},
      {"smiles": "CC12CCC(OC3OC(CO)C(O)C(OC4OC(CO)C(O)C(O)C4O)C3O)CC1=CCC1C2CCC2(C)/C(=C3/COC(=O)C3)CCC12O", "note": "(centres undefined)", "outcome": "inactive"},
      {"smiles": "O=C(CN1C(=O)C2(CCCC2)NCC1c1cc(F)cc(F)c1)Nc1ccc2c(c1)CC1(C2)C(=O)Nc2ncccc21", "note": "(centres undefined)", "max response": 1.71},
      {"smiles": "C[C@@H]1O[C@@H](O[C@H]2[C@H](O)[C@@H](O)[C@H](OC[C@H]3O[C@@H](OC(=O)[C@]45CCC(C)(C)C[C@H]4C4=CCC6[C@@]7(C)CC[C@H](O[C@@H]8OC[C@H](O)[C@H](O[C@@H]9O[C@H](CO)[C@@H](O)[C@H](O)[C@H]9O)[C@H]8O)[C@@](C)(CO)C7CC[C@@]6(C)[C@]4(C)CC5)[C@H](O)[C@@H](O)[C@@H]3O)O[C@@H]2CO)[C@H](O)[C@H](O)[C@H]1O", "note": "(some centres undefined)", "max response": -0.978},
      {"smiles": "O=C(Nc1nc2ccccc2n1CCc1ccccc1)c1ccccc1", "outcome": "inactive"},
      {"smiles": "C[C@H]1O[C@@H](O[C@H]2CC[C@@]3(C)C(CC[C@]4(C)C3CC=C3C5CC(C)(C)CC[C@]5(C(=O)O)CC[C@]34C(=O)O)C2(C)C)[C@H](O)[C@@H](O)[C@@H]1O", "note": "(some centres undefined)", "max response": -21.6},
      {"smiles": "CCc1c(-c2ccccc2)c(-c2ccccc2)nn1-c1ccccc1-c1cccc(OCC(=O)O)c1", "max response": -10.2},
      {"smiles": "Cc1cc(C(=O)Nc2cccc(C(=O)Nc3cccc(C(F)(F)F)c3)c2)on1", "outcome": "inactive"},
      {"smiles": "C[C@@H]1C(=O)O[C@H](C)[C@H]1CC(=O)[C@](C)(O)[C@H]1CC[C@@]2(O)C3=CC(=O)[C@@H]4C[C@@H](O)[C@@H](O)C[C@]4(C)C3CC[C@]12C", "note": "(some centres undefined)", "max response": -15.8},
      {"smiles": "CC/C=C\\[C@H](O)[C@H](O)C1=C(C)C(=O)[C@]2(O1)C(=O)N[C@@](OC)(C(=O)c1ccccc1)[C@@H]2O", "max response": -9.21},
      {"smiles": "CC(O)(CC(=O)O)CC(=O)OCc1ccc(O[C@@H]2O[C@H](CO)[C@@H](O)[C@H](O)[C@H]2O)cc1", "note": "(some centres undefined)", "max response": 1.6},
      {"smiles": "COC(=O)C1=CO[C@@H](O[C@@H]2O[C@H](CO)[C@@H](O)[C@H](O)[C@H]2O)[C@H]2[C@@H]1C=C[C@@]21C=C([C@H](C)O)C(=O)O1", "outcome": "inactive"},
      {"smiles": "CC1CCC2(OC1)OC1CC3C4CC=C5CC(O)CC(O[C@@H]6OC[C@@H](O)[C@H](O)[C@H]6O)C5(C)C4CCC3(C)C1(O)C2C", "note": "(some centres undefined)", "max response": 3.49},
      {"smiles": "Cc1cc(OCc2nc(-c3ccccc3Cl)cs2)ccc1OCC(=O)O", "outcome": "inactive"},
      {"smiles": "CC(C)(C)NCCCNC(=O)c1cccc(Br)c1", "max response": 4.1},
      {"smiles": "CN(C)C(=O)NC1CCC(CCN2CCN(c3cccc(Cl)c3Cl)CC2)CC1", "note": "(centres undefined)", "outcome": "inactive"},
      {"smiles": "C[C@@H]1C(=O)O[C@H]2[C@H](O)C34[C@H]5C[C@@H](C(C)(C)C)C36[C@@H](OC(=O)[C@@H]6O)O[C@@]4(C(=O)O5)[C@@]12O", "note": "(some centres undefined)", "max response": -29.1},
      {"smiles": "CC(C)c1cccc2c(-c3ccccc3)cc(-c3ccc(-c4ccc(C(=O)O)cc4)[nH]3)nc12", "outcome": "inactive"},
      {"smiles": "C=C1CCC[C@]2(C)CC[C@@H](C(=C)C(=O)O)[C@H](O)[C@@H]12", "outcome": "inactive"},
      {"smiles": "CC(C)CC(=O)OC1OC=C(CO[C@@H]2O[C@H](CO)[C@@H](O)[C@H](O)[C@H]2O)C2CC(O)C(O)(CO)C12", "note": "(some centres undefined)", "max response": -4.52},
      {"smiles": "CC(C)=C/C=C\\[C@H](C)[C@H]1CC[C@]2(C)C[C@@H]3C(C)=CC(=O)C3/C(CO)=C\\C[C@@H]12", "note": "(some centres undefined)", "outcome": "inactive"},
      {"smiles": "OCC1OC(Oc2cc(O)cc(/C=C/c3ccc(O)cc3)c2)C(O)C(O)C1O", "note": "(centres undefined)", "outcome": "inactive"},
      {"smiles": "C[C@@H]1CCN(C(=O)N2CCCC2)C[C@@H]1N(C)c1ncnc2[nH]ccc12", "outcome": "inactive"},
      {"smiles": "O=C(/C=C\\n1cnc(-c2cc(C(F)(F)F)cc(C(F)(F)F)c2)n1)N1CC(F)(F)C1", "max response": -18.4},
      {"smiles": "C=CC(=O)Nc1cc(Nc2nccc(-c3c[nH]c4ccccc34)n2)c(OC)cc1N(C)CCN(C)C", "Potency": "36.6 nM (active)"},
      {"smiles": "CC1(C)CC[C@]2(C(=O)O[C@@H]3O[C@H](CO)[C@@H](O)[C@H](O)[C@H]3O)CC[C@]3(C)C(=CCC4[C@@]5(C)CC[C@H](O[C@@H]6O[C@H](C(=O)O)[C@@H](O)[C@H](O)[C@H]6O)[C@@](C)(CO)C5CC[C@]43C)C2C1", "note": "(some centres undefined)", "outcome": "inactive"},
      {"smiles": "C[C@H](C/C=C/C(C)(C)O)[C@H]1CC[C@@]2(C)[C@@H]3[C@@H](O[C@@H]4O[C@H](CO)[C@@H](O)[C@H](O)[C@H]4O)C=C4C(CC[C@H](O)C4(C)C)[C@]3(C=O)CC[C@]12C", "note": "(some centres undefined)", "max response": -5.49},
      {"smiles": "C=CC1(C)CC(OC(=O)/C(C)=C\\COC(C)=O)C(C(=C)C(=O)O)C(O)C1C(=C)CO", "note": "(centres undefined)", "max response": 3.73},
      {"smiles": "Cc1cccc(Oc2cnc(=O)[nH]c2)c1", "max response": -9.89},
      {"smiles": "COc1ccc(/C=C\\C(=O)O)c(O[C@@H]2O[C@H](CO)[C@@H](O)[C@H](O)[C@H]2O)c1", "max response": -1.35},
      {"smiles": "COC(=O)C1=CO[C@@H](O[C@@H]2O[C@H](CO)[C@@H](O)[C@H](O)[C@H]2O)C2C1C(=O)C[C@H]2C", "note": "(some centres undefined)", "outcome": "inactive"},
      {"smiles": "CC1=CC(=O)CC2C1(O)CCC(C)C21CC(c2ccoc2)OC1=O", "note": "(centres undefined)", "max response": -50.8},
      {"smiles": "Cc1cc(O)cc(O[C@@H]2O[C@H](CO)[C@@H](O)[C@H](O)[C@H]2O)c1", "max response": -10.5},
      {"smiles": "CCCCNc1ncc2c(-c3ccc(CN4CCN(C)CC4)cc3)cn(C3CCC(O)CC3)c2n1", "note": "(centres undefined)", "Potency": "920 nM (active)"},
      {"smiles": "CN1C2CCC1CC(OC(=O)[C@H](CO)c1ccccc1)C2", "note": "(some centres undefined)", "outcome": "inactive"},
      {"smiles": "C/C=C/c1ccc2c(c1)[C@@H](C)[C@H](c1ccc(O)cc1)O2", "outcome": "inactive"},
      {"smiles": "CC1C(OC(=O)c2ccccc2)C(O)C2C(C(=O)O)=COC(OC3OC(CO)C(O)C(O)C3O)C12", "note": "(centres undefined)", "max response": -2.92}
    ]}
  ]
}
